# Compound activity deposited in PubChem by several laboratories.
# CRFBP-R2 agonist: CRF-BP/CRF-R2 complex agonism; HEK293 CRF-R2/CRF-BP, calcium dye fluorescence (FLIPR); percent of saturating CRF peptide response; activation, % at 13.2 µM; hit rate 0.46% among 350,000; AID 588473;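 active = activation of at least 50%, plus an integration ratio under a set limit after plate pattern correction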;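 also: plate controls were neutral control wells without compound for no effect and CRF at EC100 for full effect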
# IDE inh: inhibits human insulin-degrading enzyme in HEK cells; inhibition, % at 5.59 µM; hit rate 0.41% among 320,000; FAbetaB cleavage, fluorescence polarization;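 active = percent inhibition above the average of all tested compounds plus 3 SD, set per screening campaign, cut at about 16% in these data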;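 also: IDE supplied by intact live HEK cells; FP after avidin binding of uncleaved biotin substrate so inhibition keeps polarization high; 0% = DMSO wells and 100% = 60 µM reference IDE inhibitor Ii1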
# TPT1 inh: C. albicans TPT1 enzyme inhibition | recombinant caTPT1, FP RNA substrate dephosphorylation | inhibition, % at 5 µM | hit rate 0.81% among 300,000;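 active = inhibition above the mean of all tested compounds plus 3 SD, set per screening campaign, cut at about 24% in these data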;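 also: plate controls were DMSO alone for no effect and ferristatin control at 100 nM for full effect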
# IDE act: activators of human insulin-degrading enzyme in cells. AID 493087. HEK cells, FAbeta-B cleavage, fluorescence polarization; 0% vehicle, 100% cell-free pure enzyme wells. P14735. hit rate 0.073% among 340,000. activation, % at 5.96 µM;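 active = activation above the mean of all tested compounds plus 3 SD, set per screening campaign, cut at about 17% in these data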
# HNF4A DNA FP: change in binding of human HNF4 alpha to DNA; AID 1224865; P41235; activity change, % at 10 µM; HNF4a-FITC DNA binding, fluorescence polarization, 1 h; hit rate 0.3% among 360,000; in the data active = activity change above about 30%, passing the limit was not always enough
# caTPT1 confirm: confirmation of Candida albicans TPT1 inhibitors; shares compounds with TPT1 inh; hit rate 74% among 2,400; recombinant caTPT1, fluorescence polarization, RNase T1 coupled; inhibition, % at 5 µM;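 active = inhibition above the primary screen limit, the mean inhibition of all tested compounds plus 3 SD, cut at about 25% in these data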
# RNase T1 counter: RNase T1 inhibition in TPT1 counter-screen; AID 2153; RNase T1 cleavage, fluorescence polarization, 1536-well; hit rate 83% among 2,400; inhibition, % at 5 µM; shares compounds with TPT1 inh;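 active = inhibition above the solvent-only control well mean plus 3 SD, limit set per screening run, cut at about 23% in these data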;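 also: plate controls were DMSO wells with enzyme for no effect and wells without RNase T1 for full effect; inhibitors block cleavage so intact labeled substrate keeps polarization high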
# IDE inh confirm: confirmation of human insulin-degrading enzyme inhibitors in cells | shares compounds with IDE inh | HEK cells, FAbetaB cleavage, fluorescence polarization | inhibition, % at 5.59 µM | hit rate 51% among 1,200;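 active = mean inhibition across triplicate wells above the cutoff set by the earlier primary insulin-degrading enzyme screen, cut at about 16% in these data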;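 also: 0% = DMSO wells and 100% = 60 µM reference IDE inhibitor Ii1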
# HEK cytotox: kills HEK cells in IDE inhibitor counter-screen. shares compounds with IDE inh. HEK293 cytotoxicity, ATP luminescence. inhibition, % at 5.59 µM. hit rate 28% among 1,200. AID 449730; in the data active = inhibition above about 22%;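 also: 0% = vehicle wells and 100% = reference cytotoxic drug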
# HNF4A confirm: change in binding of human HNF4 alpha to DNA, retest; shares compounds with HNF4A DNA FP; HNF4A-FITC DNA binding, fluorescence polarization, 1 h; activity change, % at 12.5 µM; hit rate 99% among 210; AID 1224897; call rule not given here
# An asterisk follows results filed as active; . = not tested or not shown. Compounds with a hit are over-represented: about 1.4% of the library has one in this group of screens.
SMILES,CRFBP-R2 agonist,IDE inh,TPT1 inh,IDE act,HNF4A DNA FP,caTPT1 confirm,RNase T1 counter,HNF4A confirm,others
COc1ccc(OC)c(S(=O)(=O)Nc2c(C)n(C)n(-c3ccccc3)c2=O)c1,1.6,1.1,0.7,3.0,1.3,.,.,.,
CCN1/C(=C/C(C)=O)Sc2ccc(OC)cc21,-1.2,1.6,-0.2,6.5,2.7,.,.,.,
Cc1ccc(C)c(N(CC(=O)N/N=C/c2ccc(-c3ccc([N+](=O)[O-])cc3)o2)S(=O)(=O)c2ccccc2)c1,14.9,-2.7,41.3*,5.2,92.6*,50.5*,61.0*,54.2*,
CCCN1CCc2c(sc(NC(=O)c3ccc(S(=O)(=O)N4CCCC4)cc3)c2C(N)=O)C1,61.8*,12.5,119.6*,-14.9,41.4*,132.4*,131.9*,53.8*,
O=[N+]([O-])c1ccc(-c2ccc(/C=N/Nc3nc(N4CCCC4)nc(N4CCCC4)n3)o2)cc1,129.2*,-5.1,28.8*,5.6,32.8*,42.9*,59.1*,35.1*,
O=C(CSc1ncnc2scc(-c3ccccc3)c12)N1CCN(Cc2ccc3c(c2)OCO3)CC1,-1.0,5.3,41.3*,-0.4,45.7*,65.8*,77.4*,36.7*,
Cc1ccnc(NS(=O)(=O)c2ccc(NC(=O)Cc3ccc(Cl)cc3)cc2)n1,0.2,-4.1,-2.6,0.8,1.5,.,.,.,
Cc1cc(C2CCCCC2)n(O)c(=O)c1,2.2,-2.3,-1.7,7.8,3.8,.,.,.,
COc1ccc(NC(=O)CN(C)S(=O)(=O)c2ccc(C)cc2)c([N+](=O)[O-])c1,3.8,0.4,40.8*,1.9,58.8*,48.9*,62.0*,58.6*,
O=Cc1sc(Nc2ccccc2)nc1Cl,12.1,10.1,75.7*,-3.4,37.1*,74.3*,85.7*,59.0*,
O=C1NC(=S)N(C(=O)c2ccc(F)cc2)/C1=C/c1ccccc1,33.0,27.7*,109.5*,-24.1,77.9*,108.5*,115.5*,88.6*,IDE inh confirm=31.9*;HEK cytotox=12.9
CSc1nnc(C)c(/C=C/Nc2ccc(C)cc2)n1,105.1*,9.3,156.2*,-8.3,53.4*,133.9*,128.1*,87.8*,
COc1ccccc1Nc1nc(Cl)c(C=O)s1,9.6,4.3,45.0*,3.7,49.5*,70.3*,83.0*,88.8*,
CC(=O)c1sc(N/N=C\c2cccc(Br)c2)nc1C,18.6,40.0*,67.3*,-76.3,39.4*,77.7*,80.6*,56.9*,IDE inh confirm=105.5*;HEK cytotox=14.7
O=C(/C=C\Nc1ccc2c(c1)OCO2)c1ccc(Cl)s1,2.0,-6.8,24.7*,-3.2,88.0*,39.4*,49.5*,61.3*,
CCN1C(c2ccccc2)=C(c2ccccc2)S/C1=C\C=C1/SC(=S)N(C)C1=O,2.1,1.8,6.8,-4.4,29.7,.,.,.,
COc1ccc(-n2c(C)cc(/C=C3\SC(=S)NC3=O)c2C)cc1,5.4,1.3,30.5*,-2.2,40.1*,24.5*,36.5*,59.0*,
COc1ccc(S(=O)(=O)N2CCCCCC2)cc1C(=O)N(C)Cc1c(F)cccc1Cl,0.0,5.8,.,-1.1,1.9,.,.,.,
CC(C)C1=CC(=Nc2ccc(S(N)(=O)=O)cc2)C=C(C(C)C)C1=O,-0.8,.,.,5.2,-1.9,.,.,.,
COc1cccc(C2=CC(=O)C(C(C)(C)C)N2C(C)(C)C)c1 (configuration not stated),-3.1,.,.,0.4,0.3,.,.,.,
CCCn1c(N)c(N(CCOC)C(=O)c2cccc(Cl)c2)c(=O)[nH]c1=O,0.3,1.9,-1.6,4.0,-4.3,.,.,.,
Cc1ccc(S(=O)(=O)c2c(N)n(Cc3ccco3)c3nc4ccccc4nc23)cc1C,47.7,12.9,23.4,-9.9,-6.9,.,.,.,
CC(=O)c1cccc(NC(=S)NC(=O)Cc2ccccc2)c1,0.4,0.0,-4.8,-2.2,3.0,.,.,.,
